Values joined by “and” are separate entries in the source; they are usually repeats but may differ in a detail not shown here. Equal entries are not always repeated. Inconclusive results are not listed. Entries that show only a call come without a potency. More than one record can exist for a structure, and the calls need not agree. Active and inactive are the calls of the source. Unless noted, calls come from the whole dose curve; as a rule, active = well fitted curve in the direction sought with a large enough effect in the repeat runs; inconclusive = weak or mixed curves; inactive = no such curve, though single readings can be large; an effect the other way counts as inactive or inconclusive.
How the values were obtained:
[1] = qHTS assay to identify small molecule antagonists of the sonic hedgehog signaling (Shh) pathway (AID 1259369; calls by dose curve; note: nearly all actives have a fitted effect of over 45% in size; note: potency is the fitted concentration of half-maximal effect)
Summary of the method: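 Stable Gli1-Luc reporter NIH/3T3 clone; quantitative HTS in stimulated mode with conditioned medium. Luminescence measured after 24hr compound treatment at 37 C.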

[2] = qHTS assay to identify small molecule agonists of the estrogen receptor beta (ER-beta) signaling pathway - cell viability counter screen (AID 1259380); note: nearly all actives have a fitted effect of over 30% in size; note: potency is the fitted concentration of half-maximal effect
Summary of the method: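 Steps: plate ER-beta-UAS-bla HEK293T cells, rest 6 hr; add compounds in DMSO; incubate 16 hr at 37C, 5% CO2; add FRET substrate 2 hr; add CellTiter-Glo, wait 30 min at room temperature; read luminescence.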

[3] = target: Estrogen receptor (Homo sapiens) (UniProt P03372); test: qHTS assay to identify small molecule agonists of the estrogen receptor alpha (ER-alpha) signaling pathway in the presence of an antagonist (AID 1259383; calls by dose curve; note: nearly all actives have a fitted effect of over 15% in size; note: potency is the fitted concentration of half-maximal effect; for activation: top concentration of the series differs between compounds)
Sequence of Estrogen receptor (Homo sapiens) (P03372 whole entry, looked up): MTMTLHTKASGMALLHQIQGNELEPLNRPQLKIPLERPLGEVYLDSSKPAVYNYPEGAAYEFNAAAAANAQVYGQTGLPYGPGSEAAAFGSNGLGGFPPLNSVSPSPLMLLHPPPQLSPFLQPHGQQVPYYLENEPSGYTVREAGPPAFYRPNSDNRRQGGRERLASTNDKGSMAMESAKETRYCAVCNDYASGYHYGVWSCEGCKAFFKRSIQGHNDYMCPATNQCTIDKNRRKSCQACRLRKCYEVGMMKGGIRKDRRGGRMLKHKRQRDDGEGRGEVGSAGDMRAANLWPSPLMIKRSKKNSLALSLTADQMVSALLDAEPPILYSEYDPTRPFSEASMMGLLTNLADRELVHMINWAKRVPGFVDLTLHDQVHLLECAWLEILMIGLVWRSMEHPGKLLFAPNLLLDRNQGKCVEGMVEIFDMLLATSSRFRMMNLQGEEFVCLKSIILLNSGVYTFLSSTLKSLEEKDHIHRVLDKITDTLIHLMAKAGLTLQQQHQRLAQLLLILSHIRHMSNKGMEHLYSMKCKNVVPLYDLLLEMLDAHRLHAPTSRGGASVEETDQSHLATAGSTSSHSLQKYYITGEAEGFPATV
Summary of the method: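 Readout was ERE-driven luciferase luminescence in VM7Luc4E2 cells, which express full-length ER-alpha endogenously. Compounds were tested at 15 concentrations for 22hr alongside 10.0nM ICI-182,780 (final concentration).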

[4] = qHTS assay to identify small molecule agonists or antagonists of the thyroid stimulating hormone receptor (TSHR) signaling pathway - wild type cell line counter screen (AID 1259384; calls by dose curve)
Summary of the method: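 Wild-type HEK293 cells were plated 18 h at 37 C/5% CO2, pin-dosed with compound plus Ro20-1724 medium, held 30 min at room temperature, then given cAMP-d2 and anti-cAMP-cryptate; fluorescence was read after 1 h. Fifteen concentrations, triplicate.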

[5] = qHTS assay to identify small molecule agonists of the estrogen receptor alpha (ER-alpha) signaling pathway in the presence of an antagonist - cell viability counter screen (AID 1259386);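 note: cells exposed to compounds for 22 h at 37 °C before the viability read; nearly all actives have a fitted effect of over 30% in size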; note: potency is the fitted concentration of half-maximal effect
Summary of the method: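 In this counter screen, compound effects on VM7Luc4E2 viability were tested in the presence of the antagonist ICI-182,780 at 10.0nM final. Compounds were dosed at 15 concentrations, exposure lasted 22hr, and the CellTiter-Fluor signal was read.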

[6] = target: Progesterone receptor (Homo sapiens) (UniProt P06401); test: qHTS assay to identify small molecule agonists of the progesterone receptor (PR) signaling pathway (AID 1346784; calls by dose curve; note: nearly all actives have a fitted effect of over 30% in size)
Sequence of Progesterone receptor (Homo sapiens) (P06401 whole entry, looked up): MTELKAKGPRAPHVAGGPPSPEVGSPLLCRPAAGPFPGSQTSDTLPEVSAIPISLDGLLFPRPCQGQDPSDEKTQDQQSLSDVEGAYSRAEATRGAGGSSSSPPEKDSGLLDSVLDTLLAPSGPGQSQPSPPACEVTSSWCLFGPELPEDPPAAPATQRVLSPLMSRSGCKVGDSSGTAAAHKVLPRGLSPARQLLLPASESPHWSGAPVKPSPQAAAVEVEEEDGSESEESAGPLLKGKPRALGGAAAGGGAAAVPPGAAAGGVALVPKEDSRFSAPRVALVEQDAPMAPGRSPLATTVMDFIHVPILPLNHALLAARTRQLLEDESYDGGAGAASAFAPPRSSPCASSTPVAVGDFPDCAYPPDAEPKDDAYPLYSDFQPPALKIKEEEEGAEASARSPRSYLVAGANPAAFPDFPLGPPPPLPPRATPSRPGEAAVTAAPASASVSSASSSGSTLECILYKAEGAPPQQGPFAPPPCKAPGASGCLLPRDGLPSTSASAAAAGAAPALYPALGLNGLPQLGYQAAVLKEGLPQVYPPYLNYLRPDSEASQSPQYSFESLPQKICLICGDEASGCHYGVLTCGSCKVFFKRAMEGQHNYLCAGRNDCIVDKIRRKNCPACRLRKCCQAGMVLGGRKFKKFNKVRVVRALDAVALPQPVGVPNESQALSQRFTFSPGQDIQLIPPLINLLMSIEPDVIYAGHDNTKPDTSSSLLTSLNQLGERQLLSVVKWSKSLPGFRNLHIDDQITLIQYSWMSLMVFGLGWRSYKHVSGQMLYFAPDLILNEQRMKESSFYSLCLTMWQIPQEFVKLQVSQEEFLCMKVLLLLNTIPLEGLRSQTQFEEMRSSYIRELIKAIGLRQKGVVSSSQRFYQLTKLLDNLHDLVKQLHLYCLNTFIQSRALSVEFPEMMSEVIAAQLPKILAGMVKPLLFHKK
Summary of the method: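 PR-UAS-bla HEK 293T cells (beta-lactamase reporter under UAS) in 2% charcoal-stripped FBS, dosed with 23 nL compound after 6 hr, incubated 16hr at 37C. LiveBLAzer B/G FRET substrate added, fluorescence read after 2 hours.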

[7] = qHTS assay to identify small molecule antagonists of the progesterone receptor (PR) signaling pathway - cell viability counter screen (AID 1346798); note: series mostly up to about 92 µM; nearly all actives have a fitted effect of over 50% in size
Summary of the method: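 PR-UAS-bla HEK293T cells, 3,000/well in 2% charcoal-stripped FBS medium, dosed with compounds plus R5020 agonist and incubated 16 h at 37C. Viability then measured in the same wells by CellTiter-Glo luminescence after 30 min at RT.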

[8] = qHTS assay to identify small molecule agonists of the progesterone receptor (PR) signaling pathway - cell viability counter screen (AID 1346799; calls by dose curve; note: nearly all actives have a fitted effect of over 45% in size; note: potency is the fitted concentration of half-maximal effect)
Summary of the method: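 Counter screen in the PR-UAS-bla HEK293T wells (2% charcoal-stripped FBS, 16 h compound exposure at 37 C) after the bla read. CellTiter-Glo added, 30 min at room temperature, luminescence read as cell viability.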

[9] = qHTS assay to identify small molecule antagonists of the TGF-beta/Smad signaling pathway - cell viability counter screen (AID 1346824); note: nearly all actives have a fitted effect of over 50% in size
Summary of the method: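 SBE-bla HEK 293T cells were plated overnight at 37 C, then given compounds in DMSO plus TGF-beta1 (added as 0.25 ng/mL solution) for 5 hr. After the bla read, CellTiter-Glo was added to the same wells and luminescence read after 30 min at room temperature.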

[10] = qHTS assay to identify small molecule agonists of the TGF-beta/Smad signaling pathway - cell viability counter screen (AID 1346829); note: top concentration of the series differs between compounds; nearly all actives have a fitted effect of over 45% in size
Summary of the method: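 Here the cytotoxicity of library compounds is measured in SBE-bla HEK 293T cells treated for 5 hr, using CellTiter-Glo added to wells already read for the beta-lactamase reporter.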

[11] = qHTS assay to identify small molecule agonists of the TGF-beta/Smad signaling pathway (AID 1346859; active = well fitted activation curve with a large enough effect in the signal ratio in the repeat runs, not every such curve was filed as active; the % refers to the signal ratio; note: series mostly up to about 77 µM)
Summary of the method: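 SBE-bla HEK293T cells plated overnight, then compound exposure for 5 h at 37 C. Beta-lactamase reporter read with LiveBLAzer B/G FRET substrate after 2 h at room temperature, fluorescence at 405 nm excitation, 460/530 nm emission.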

[12] = target: Thyrotropin-releasing hormone receptor (Homo sapiens) (UniProt P34981); test: qHTS assay to identify small molecule antagonists of the thyrotropin-releasing hormone receptor (TRHR) signaling pathway (AID 1346877; active = well fitted inhibition curve with a large enough effect in the repeat runs, not every such curve was filed as active; note: series mostly up to about 51 µM)
Sequence of Thyrotropin-releasing hormone receptor (Homo sapiens) (P34981 whole entry, looked up): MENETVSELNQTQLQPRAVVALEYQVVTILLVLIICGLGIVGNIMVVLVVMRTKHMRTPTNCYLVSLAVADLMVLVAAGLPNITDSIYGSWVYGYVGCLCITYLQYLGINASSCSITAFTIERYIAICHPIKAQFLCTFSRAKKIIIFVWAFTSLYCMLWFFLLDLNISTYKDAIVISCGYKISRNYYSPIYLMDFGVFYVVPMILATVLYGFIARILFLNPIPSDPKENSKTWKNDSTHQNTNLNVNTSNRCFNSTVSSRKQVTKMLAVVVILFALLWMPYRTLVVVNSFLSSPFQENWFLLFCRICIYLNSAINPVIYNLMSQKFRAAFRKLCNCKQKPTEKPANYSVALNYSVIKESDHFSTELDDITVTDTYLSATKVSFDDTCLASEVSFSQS
Summary of the method: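 Kinetic fluorescence (3 min, 1 s resolution) following stimulation with TRH at 1 nM final; HEK293 cells bearing human TRHR; 5 min compound preincubation at RT; concentration-response over 15 points, triplicates.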

[13] = target: Thyrotropin-releasing hormone receptor (Homo sapiens) (UniProt P34981); test: qHTS assay to identify small molecule agonists of the thyrotropin-releasing hormone receptor (TRHR) signaling pathway (AID 1346891; calls by dose curve; note: series mostly up to about 58 µM)
Summary of the method: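 HEK293 cells expressing TRHR plated 18 h at 37 C/5% CO2, calcium dye-loaded 2 h at 37 C, then compound added (agonist mode); kinetic calcium fluorescence read 3 min at 1 s intervals; 15 concentrations in triplicate.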

[14] = qHTS assay to identify small molecule antagonists of the estrogen receptor beta (ER-beta) signaling pathway - cell viability counter screen (AID 1259382); note: nearly all actives have a fitted effect of over 55% in size; note: potency is the fitted concentration of half-maximal effect
Summary of the method: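 Viability is scored by CellTiter-Glo luminescence (30 min, room temperature) in ER-beta-UAS-bla HEK293T wells already read for reporter fluorescence. Compound exposure lasts 16 hr at 37C alongside 1nM 17-beta-estradiol in charcoal-stripped serum medium.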

[15] = target: Thyrotropin receptor (Homo sapiens) (UniProt P16473); test: qHTS assay to identify small molecule antagonists of the thyroid stimulating hormone receptor (TSHR) signaling pathway (AID 1259385; calls by dose curve; note: nearly all actives have a fitted effect of over 20% in size)
Sequence of Thyrotropin receptor (Homo sapiens) (P16473 whole entry, looked up): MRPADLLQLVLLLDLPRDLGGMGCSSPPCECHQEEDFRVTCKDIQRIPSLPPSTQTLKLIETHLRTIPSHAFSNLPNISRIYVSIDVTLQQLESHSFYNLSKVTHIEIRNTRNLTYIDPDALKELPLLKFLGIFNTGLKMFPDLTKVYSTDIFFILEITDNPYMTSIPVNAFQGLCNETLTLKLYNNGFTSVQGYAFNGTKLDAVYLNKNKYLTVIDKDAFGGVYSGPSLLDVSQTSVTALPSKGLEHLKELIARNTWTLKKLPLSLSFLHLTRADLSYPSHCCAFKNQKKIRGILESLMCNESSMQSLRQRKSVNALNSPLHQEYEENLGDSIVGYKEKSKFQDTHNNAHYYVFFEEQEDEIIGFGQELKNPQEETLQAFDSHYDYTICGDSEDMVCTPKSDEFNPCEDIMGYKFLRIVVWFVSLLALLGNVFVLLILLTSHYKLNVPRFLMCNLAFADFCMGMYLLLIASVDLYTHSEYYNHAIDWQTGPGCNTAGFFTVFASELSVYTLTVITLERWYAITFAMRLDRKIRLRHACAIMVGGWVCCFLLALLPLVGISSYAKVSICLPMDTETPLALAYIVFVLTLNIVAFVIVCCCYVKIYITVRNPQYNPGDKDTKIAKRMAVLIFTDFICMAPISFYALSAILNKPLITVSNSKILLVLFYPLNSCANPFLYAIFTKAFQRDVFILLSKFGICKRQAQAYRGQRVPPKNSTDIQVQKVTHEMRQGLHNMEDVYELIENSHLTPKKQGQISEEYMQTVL
Summary of the method: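 TSHR-HEK293 cells were plated and held 18 h at 37C/5% CO2, then given compound plus Ro20-1724 and stimulated with TSH at 1.5 ng/mL final. After 30 min at room temperature, cAMP was detected with cAMP-d2/anti-cAMP-cryptate (1 h) by fluorescence.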

[16] = target: Progesterone receptor (Homo sapiens) (UniProt P06401); test: qHTS assay to identify small molecule antagonists of the progesterone receptor (PR) signaling pathway (AID 1346795; active = well fitted inhibition curve with a large enough effect in the signal ratio in the repeat runs, not every such curve was filed as active; the % refers to the signal ratio; note: potency is the fitted concentration of half-maximal effect)
Summary of the method: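 PR-UAS-bla HEK293T cells with beta-lactamase reporter under UAS control, in 2% charcoal-stripped FBS, treated with compounds plus 1 nM promegestone (R5020, final) for 16 hr at 37C. Read-out: FRET beta-lactamase substrate fluorescence after 2 hr at room temperature.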

[17] = qHTS assay to identify small molecule agonists of the androgen receptor (AR) signaling pathway in the presence of an antagonist - cell viability counter screen (AID 1259379); note: nearly all actives have a fitted effect of over 25% in size; note: potency is the fitted concentration of half-maximal effect
Summary of the method: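 Nilutamide-containing (3.0uM final) MDA-kb2 cultures, 3,000 cells/well, were treated with compounds across 15 concentrations. After 16 hr at 37C with no CO2, cell viability was determined by CellTiter-Fluor fluorescence in the luciferase assay wells.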

[18] = target: Androgen receptor (Homo sapiens) (UniProt P10275); test: qHTS assay to identify small molecule agonists of the androgen receptor (AR) signaling pathway in the presence of an antagonist (AID 1259381; calls by dose curve; note: nearly all actives have a fitted effect of over 15% in size)
Sequence of Androgen receptor (Homo sapiens) (P10275 whole entry, looked up): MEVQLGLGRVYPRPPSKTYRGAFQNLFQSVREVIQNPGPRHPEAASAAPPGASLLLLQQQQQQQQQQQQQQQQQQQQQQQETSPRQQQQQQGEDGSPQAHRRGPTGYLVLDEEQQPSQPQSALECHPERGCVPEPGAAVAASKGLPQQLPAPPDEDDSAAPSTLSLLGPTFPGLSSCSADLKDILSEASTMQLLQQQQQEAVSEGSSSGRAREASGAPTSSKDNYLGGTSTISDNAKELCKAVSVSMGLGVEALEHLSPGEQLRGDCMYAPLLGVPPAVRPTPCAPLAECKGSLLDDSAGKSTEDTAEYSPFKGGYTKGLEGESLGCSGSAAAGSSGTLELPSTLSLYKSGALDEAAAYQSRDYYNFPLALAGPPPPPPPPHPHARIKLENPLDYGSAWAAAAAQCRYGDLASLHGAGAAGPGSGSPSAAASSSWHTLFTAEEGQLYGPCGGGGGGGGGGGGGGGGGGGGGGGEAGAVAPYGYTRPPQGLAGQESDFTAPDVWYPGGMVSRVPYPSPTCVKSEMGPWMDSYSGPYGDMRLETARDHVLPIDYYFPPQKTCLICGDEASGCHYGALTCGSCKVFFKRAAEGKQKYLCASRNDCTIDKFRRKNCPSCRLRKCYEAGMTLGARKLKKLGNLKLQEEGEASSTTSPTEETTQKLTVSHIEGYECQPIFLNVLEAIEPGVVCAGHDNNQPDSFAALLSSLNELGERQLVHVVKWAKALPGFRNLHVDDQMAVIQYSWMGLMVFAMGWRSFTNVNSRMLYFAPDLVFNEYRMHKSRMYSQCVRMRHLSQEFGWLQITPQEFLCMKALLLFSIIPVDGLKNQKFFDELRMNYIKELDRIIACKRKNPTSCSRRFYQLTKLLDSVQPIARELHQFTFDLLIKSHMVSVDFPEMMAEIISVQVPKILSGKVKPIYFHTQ
Summary of the method: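 Reporter-gene luminescence from MDA-kb2 cells exposed 16hr at 37C (0% CO2) to 15-point compound titrations with 3.0uM final nilutamide as AR antagonist.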

Row | Compound | Potency [1] | Potency [2] | Potency [3] | Potency [4] | Potency [5] | Potency [6] | Potency [7] | Potency [8] | Potency [9] | Potency [10] | Potency [11] | Potency [12] | outcome [13] | Potency [14] | Potency [15] | Potency [16] | Potency [17] | outcome [18]
1 | O=C(c1ccccc1)c1ccc(O)c(O)c1O | 54.9 µM (active) | inactive | inactive | inactive | 61.6 µM (active) | inactive | inactive | inactive | inactive | inactive | inactive | inactive | inactive | – | – | – | – | –
2 | CC(=O)c1nccs1 | inactive | inactive | inactive | inactive | inactive | inactive | inactive | inactive | inactive | inactive | inactive | inactive | inactive | inactive | inactive | inactive | – | –
3 | CC(C)(C)NC[C@H](O)COc1nsnc1N1CCOCC1 | inactive | inactive | – | – | inactive | inactive | inactive | inactive | inactive | inactive | inactive | – | – | inactive | – | inactive | – | –
4 | C=C1C[C@]23C[C@@]1(O)CC[C@H]2[C@@]12C=C[C@H](O)[C@@](C)(C(=O)O1)[C@H]2[C@@H]3C(=O)O | inactive | inactive | – | inactive | inactive | inactive | inactive | inactive | inactive | inactive | inactive | – | – | inactive | inactive | – | inactive | –
5 | CC1=CC(=O)CC(C)(C)C1 | inactive | 6.29 µM (active) | – | inactive | inactive | inactive | – | 19.9 µM (active) | inactive | inactive | inactive | inactive | inactive | 14.1 µM (active) and inactive | inactive | – | inactive | –
6 | Cc1ccccc1Cl | inactive | inactive | inactive | inactive | inactive | – | inactive | inactive | inactive | inactive | inactive | – | – | inactive | inactive | – | – | inactive
7 | O=c1c(O)c(-c2ccc(O)c(O)c2)oc2cc(O)cc(O)c12 | inactive | inactive | 24.4 µM (active) and inactive | inactive | inactive | inactive | inactive | inactive | inactive | – | inactive | inactive | inactive | – | inactive | 15.4 µM (active) and 16.8 µM (active) | 48.6 µM (active) and inactive | –
8 | CC(=O)OC/C=C(\C)CCC=C(C)C | inactive | inactive | inactive | inactive | inactive | inactive | inactive | – | inactive | inactive | inactive | – | – | inactive | inactive | inactive | – | –
9 | Cc1ccc(C)c(S(=O)(=O)O)c1 | inactive | inactive | – | inactive | inactive | inactive | inactive | inactive | inactive | inactive | inactive | inactive | inactive | – | inactive | – | – | –
10 | COC(=O)CCCCC(=O)OC | inactive | inactive | inactive | – | inactive | inactive | inactive | inactive | inactive | inactive | inactive | inactive | inactive | inactive | – | – | inactive | –
11 | CCCOC(=O)NCCCN(C)C | inactive | inactive | – | inactive | inactive | – | inactive | inactive | inactive | inactive | inactive | – | – | – | inactive | – | – | –
12 | CCOC(=O)CC(=O)OCC | inactive | inactive | – | inactive | inactive | inactive | inactive | inactive | inactive | inactive | inactive | inactive | inactive | – | inactive | inactive | inactive | –
